From PubChem
AmpC inh no detg = AmpC beta-lactamase inhibition without detergent; P00811; AmpC nitrocefin hydrolysis, absorbance 480 nm, 0.0001% Triton; Potency, µM (doses to about 57.1 µM), inactives show at the highest dose activity change, negative = inhibition, usual class: inhibitors; 330,000 compounds, 0.52% hits; AID 485341;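 also: plate controls were no compound for no effect and no enzyme for full effect; nearly all actives have a fitted effect of over 20% in size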
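AmpC (5.3 nM in the dispensed reagent) in 20 mM phosphate pH 7.0 with 0.01% (detergent screen) or 0.0001% Triton X-100 was preincubated with compounds for 15 min at room temperature. Nitrocefin was then added from an 800 uM solution, and hydrolysis was followed at 480 nm.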
SARS PLP yeast = blocks SARS-CoV papain-like protease in a yeast assay. S. cerevisiae expressing SARS-CoV PLpro, growth rescue. 330,000 compounds, 0.19% hits. Potency, µM (series often up to 32.9 µM), for the others: at the highest dose activity, positive = growth rescue, most hits filed as activators; calls by dose curve; also: 0% is about no effect; nearly all actives have a fitted effect of over 55% in size
Giardia FBPA inh-1 = inhibitors of Giardia lamblia fructose-1,6-bisphosphate aldolase | A8B2U2 | purified Giardia FBPA | Potency, µM (series often up to 59.6 µM), inactives show at the highest dose activity, negative = inhibition, actives largely listed as inhibitors | 290,000 compounds, 0.71% hits | AID 2451; also: % is scaled to controls: 0 for no effect and ±100 for the full control effect; nearly all actives have a fitted effect of over 55% in size
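40 nM FBPA preincubated 10 min at RT with compound (up to 57.5 uM final), then substrate plus GAPDH/TPI/NAD/arsenate coupling and diaphorase/resazurin added. Fluorescence read after 20 min at RT, 525/598 nm.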
AmpC inh detg = inhibitors of E. coli AmpC beta-lactamase with detergent | AmpC hydrolysis of nitrocefin, absorbance 480 nm, 0.01% Triton | Potency, µM (top dose mostly 114 µM), inactives show at the top dose activity change, negative = inhibition, usual class: inhibitors | 370,000 compounds, 0.041% hits;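 also: 0% = no-compound wells and -100% = no-enzyme wells; nearly all actives have a fitted effect of over 25% in size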
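20 mM phosphate pH 7.0 + 0.01% (detergent screen) or 0.0001% Triton X-100; 5.3 nM AmpC reagent; cpd preinc 15 min RT; nitrocefin (800 uM stock) to start; A480 q20 s × 4 min; Activity was normalised to no-enzyme and no-compound control wells.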
Giardia growth = blocks growth of Giardia lamblia trophozoites. shares compounds with Giardia FBPA inh-1. Giardia lamblia trophozoite growth inhibition. Potency, µM (highest dose often 57.5 µM), for inactives: at the top dose activity change, negative = inhibition, most hits filed as inhibitors. 1,500 compounds, 5% hits. AID 2785;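 also: trophozoites exposed to compound for 48 h at 37 °C; % is scaled to controls: 0 for no effect and ±100 for the full control effect; nearly all actives have a fitted effect of over 70% in size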
Mammal cell tox = toxic to mammalian cells in Giardia aldolase counter-screen; AID 2786; mammalian cell viability counter-screen, qHTS; Potency, µM (series often up to 57.5 µM), for inactives: top-dose viability change, negative = toxicity, most hits filed as inhibitors; 1,500 compounds, 4% hits; shares compounds with Giardia FBPA inh-1;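 also: Chinese hamster ovary cells used as mammalian cytotoxicity surrogate; viability measured as cellular ATP by luminescence; compound exposure lasted 48 h before reading; % is scaled to controls: 0 for no effect and ±100 for the full control effect; nearly all actives have a fitted effect of over 60% in size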
Giardia FBPA inh-2 = confirmation of Giardia fructose-bisphosphate aldolase inhibitors; shares compounds with Giardia FBPA inh-1; purified Giardia aldolase enzyme activity, qHTS; Potency, µM (doses to about 57.5 µM), for inactives: at the top dose activity change, negative = inhibition, actives largely listed as inhibitors; 1,500 compounds, 5% hits; also: % is scaled to controls: 0 for no effect and ±100 for the full control effect; nearly all actives have a fitted effect of over 45% in size
Rabbit FBPA inh = rabbit FBP aldolase inhibition by Giardia aldolase hits; shares compounds with Giardia FBPA inh-1; 1,500 compounds, 4% hits; Potency, µM (series often up to 57.5 µM), for inactives: top-dose activity, negative = inhibition, actives largely listed as inhibitors; Rabbit muscle FBPA enzyme inhibition, selectivity counter-screen; also: % is scaled to controls: 0 for no effect and ±100 for the full control effect; nearly all actives have a fitted effect of over 60% in size
Target sequence (P00883 whole entry, looked up): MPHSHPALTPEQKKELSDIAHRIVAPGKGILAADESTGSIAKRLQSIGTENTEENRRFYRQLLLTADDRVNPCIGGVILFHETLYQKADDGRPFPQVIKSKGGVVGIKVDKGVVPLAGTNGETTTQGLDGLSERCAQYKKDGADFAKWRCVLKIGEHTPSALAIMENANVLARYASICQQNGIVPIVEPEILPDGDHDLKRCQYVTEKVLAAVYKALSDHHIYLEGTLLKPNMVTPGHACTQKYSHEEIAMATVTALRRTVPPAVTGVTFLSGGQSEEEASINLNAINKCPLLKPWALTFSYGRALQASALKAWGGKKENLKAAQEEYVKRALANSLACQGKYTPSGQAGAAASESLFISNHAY
GAPDH coupling = GAPDH inhibition flagged for Giardia aldolase hits. 1,500 compounds, 6% hits. Potency, µM (series often up to 57.5 µM), without a hit: at the top dose activity change, negative = inhibition, most hits filed as inhibitors. shares compounds with Giardia FBPA inh-1. GAPDH coupling enzyme counterscreen, biochemical, qHTS; also: % is scaled to controls: 0 for no effect and ±100 for the full control effect; nearly all actives have a fitted effect of over 55% in size
Active calls of the source: *; u = inconclusive; x = not tested or not shown; [ ] = another dose, or the depositor's remark. An excerpt weighted towards active compounds, which were near 1.1% of everything screened. Unless noted, calls follow the shape of the dose curve; as a rule, active = well fitted curve in the direction sought with a large enough effect; inconclusive = small, poorly fitted or top-dose-only effect, or another doubt; inactive = no such curve, though single readings can be large; an effect the other way counts as inactive or inconclusive. Potency is read from the fitted curve at half-maximal effect.

SMILES | AmpC inh no detg | SARS PLP yeast | Giardia FBPA inh-1 | AmpC inh detg | Giardia growth | Mammal cell tox | Giardia FBPA inh-2 | Rabbit FBPA inh | GAPDH coupling
CCOc1c(Cl)cc(C(=O)N(Cc2ccc(N(C)C)cc2)Cc2ccco2)cc1Cl | x | x | x | 20% | x | x | x | x | x
Cn1c(=O)c2c(nc(NNC(=O)C(F)(F)F)n2C)n(C)c1=O | -27% | 0% | 18µM* | u | -6%[10.4 µM] | 0% | 1% | -2% | 13%
CC(C)C(=O)Nc1sc2c(c1C(N)=O)CCN(Cc1ccccc1)C2 | 0% | -7% | 28µM* | -7% | 3%[10.4 µM] | -11% | 1% | 3% | -18%
COC(=O)c1ccc(C2C=C(c3ccc(Cl)cc3)Nc3nc4ccccc4n32)cc1 (configuration not stated) | x | x | x | 1% | x | x | x | x | x
NC(=S)N=Nc1ccc(NN=C(N)N)cc1 | -24% | 2% | 10µM* | u | 22% | -3% | u | u | u
CC12C=C(/C=C/c3ccc(Br)cc3)C(C)(C1)C(c1ccc(Br)cc1)CC2=O (configuration not stated) | x | x | -3%[12.9 µM] | x | x | x | x | x | x
CC1CCCN(S(=O)(=O)c2ccc(C(=O)Nc3nnc(-c4ccccn4)o3)cc2)C1 (configuration not stated) | u | 4% | 18µM* | 1% | -17% | 16% | 24% | 19% | 8%
CN(C)c1ccc(C(=O)Nc2nnc(C3=COCCO3)o2)cc1 | -19% | 1% | 18µM* | 4% | u | 9% | -10% | -1% | 0%
C=CCOc1c(Cl)cc(CNc2ccc(C)c(Cl)c2)cc1OC | -25% | -17% | -4% | -4% | x | x | x | x | x
CCN1CCN(C(=S)c2ccc(O)cc2)CC1 | -21% | -1% | 8.9µM* | 2% | 12%[38.3 µM] | -19% | -16% | -27% | -9%
CNCCC1Sc2ccccc2Oc2ccccc21 (configuration not stated) | 1% | 0% | 18µM* | u | -9% | 4% | -2% | 4% | 5%
COc1ccc(C(=O)Nc2nnc(SCc3cc(=O)n4cccc(C)c4n3)s2)cc1 | x | x | x | 6% | x | x | x | x | x
O=C(Nc1nnc(-c2ccco2)o1)c1ccc(S(=O)(=O)N2CCCC2)cc1 | -24% | 4% | 5µM* | 7% | 0%[10.4 µM] | -6% | 11% | 12% | -15%
Oc1c(/C=N/c2ncn[nH]2)ccc2ccccc12 | -13% | 0% | 8.9µM* | u | 19% | 6% | 8.9µM* | 40µM* | u
CCOC(=O)C1=C(C)N(c2ccccc2)C(=O)/C1=C\c1ccco1 | -10% | -1% | 5% | -4% | x | x | x | x | x
Cc1ccc(Cl)cc1N(C)C(=O)c1cc2ccc3cccnc3c2[nH]1 | x | x | x | 18% | x | x | x | x | x
CC1(OC(=O)CCc2ccccc2)C(=O)C=C2C=C(c3ccc(C#N)cc3)OC=C2C1=O (configuration not stated) | x | x | -10% | x | x | x | x | x | x
Oc1c(Cl)c(Cl)c(Cl)c(Cl)c1Cl | x | x | 6% | x | x | x | x | x | x
COc1ccc2nc(C)cc(Nc3ccc(Cl)c(Cl)c3)c2c1 | x | x | x | -9% | x | x | x | x | x
CCNC(=O)C1CCCN(c2nn3cc(-c4ccc(C)cc4)nc3s2)C1 (configuration not stated) | x | x | x | 5% | x | x | x | x | x
